High-throughput results from PubChem BioAssay.
In the library only some 2.2% were active in any assay of this set; here they are far more common.
MITF TRPM1 inh – reduces MITF-dependent TRPM1 promoter luciferase signal | SK-MEL-5 TRPM1 promoter luciferase, 24 h | inhibition, % at 12.5 µM | 330,000 compounds, 0.83% hits;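 active = mean inhibition across replicates of 60% or more, whatever share of single replicates reaches that level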
LMP1 NFkB inh – reduces LMP1-driven NF-kappaB luciferase signal | LMP1-induced NF-kappaB luciferase reporter cells, luminescence | inhibition, % at 12.5 µM | AID 504558 | 350,000 compounds, 0.69% hits; in the data active = inhibition above about 41%;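 also: 0% = neutral control wells and 100% = reference inhibitor control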
EWS-Fli inh – EWS/Fli transcriptional activity inhibition | 350,000 compounds, 0.67% hits | inhibition, % at 12.6 µM | A673 NR0B1-luciferase reporter, viability-normalised;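 active = mean inhibition of at least 50% after viability correction, with every replicate also passing that limit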;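 also: firefly luciferase signal divided by Alamar Blue viability fluorescence both relative to DMSO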
PAX8 inh HTS – PAX8 transcriptional activity inhibition | RMG-I TPO-luciferase reporter, SteadyGlo, 24 h | inhibition, % at 12.6 µM | 360,000 compounds, 1.2% hits | AID 652154;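 active = mean replicate inhibition at least 60% with every replicate also reaching 60%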;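 also: luciferase light reporting Pax8 driven TPO promoter activity; plate controls were median of neutral control wells for no effect and mitoxantrone controls for full effect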
LGR2 inh – inhibitors of bursicon-induced Drosophila LGR2 receptor cAMP signaling; HEK293 LGR2, CRE-luciferase, bursicon-stimulated, 4 h; inhibition, % at 9.99 µM; 380,000 compounds, 0.35% hits;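 active = drop in luminescence signal, shown as inhibition above about 50% in the replicate tests, limit read from the data, passing the limit was not always enough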;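 also: agonist challenge used bursicon conditioned medium at about half maximal strength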
PGC1a acetyl inh – PGC1a acetylation modulation, inhibitor mode; 350,000 compounds, 0.17% hits; inhibition, % at 15.6 µM; U2OS PGC1a acetylation, AlphaScreen anti-acetyl-lysine; with virally co-expressed GCN5 acetyltransferase;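 active = every replicate shows inhibition of at least 40%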;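 also: 0% = neutral control wells and 100% = positive control wells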
The depositor's hits bear a star.

How did Cc1noc(C)c1NC(=O)Nc1cccc2c1O[C@@H](CN(C)C(=O)NC(C)C)[C@H](C)CN([C@@H](C)CO)C2=O do in these assays?
EWS-Fli inh: 9; PAX8 inh HTS: -4; LGR2 inh: 1; PGC1a acetyl inh: -2

What do the screens show for `O=C(Nc1ccccc1C(=O)NCc1ccco1)Nc1cccc2ccccc12`?
MITF TRPM1 inh: 2; LMP1 NFkB inh: -7; EWS-Fli inh: 8; PAX8 inh HTS: 61*

How did COc1ccc(-c2ccc3c(c2)[C@H]2[C@H](CCN2C(=O)Cc2cccnc2)[C@H](CO)N3C)cc1 do in these assays?
EWS-Fli inh: 6; PAX8 inh HTS: 86*; PGC1a acetyl inh: -40

Results for C[C@H]1CN([C@@H](C)CO)C(=O)c2cc(NC(=O)C3CC3)ccc2O[C@H]1CN(C)S(=O)(=O)c1ccc(F)cc1 ?
EWS-Fli inh: 3; PAX8 inh HTS: 10; LGR2 inh: 5; PGC1a acetyl inh: 4

What do the screens show for `N/C(=N\OC(=O)c1ccccc1)c1ccccn1`?
MITF TRPM1 inh: 56; LMP1 NFkB inh: 45*; EWS-Fli inh: 20; PAX8 inh HTS: 17; LGR2 inh: 95*

How did CO[C@H]1CN(C)C(=O)c2cc(NC(=O)C3CC3)ccc2OC[C@@H](C)N(C(=O)C2CCCCC2)C[C@H]1C do in these assays?
EWS-Fli inh: 1; LGR2 inh: 3; PGC1a acetyl inh: 1

What do the screens show for `O=C(C[C@@H]1C[C@@H]2c3cc(NC(=O)Nc4ccc(C(F)(F)F)cc4)ccc3O[C@@H]2[C@@H](CO)O1)NCc1cccnc1`?
EWS-Fli inh: -5; PAX8 inh HTS: 13; PGC1a acetyl inh: 13

Results for C[C@@H]1CCCCO[C@@H](CN(C)Cc2ccc3c(c2)OCO3)[C@H](C)CN([C@H](C)CO)C(=O)c2cc(NC(=O)Nc3cccc4ccccc34)ccc2O1 ?
EWS-Fli inh: 71*; PAX8 inh HTS: 37; LGR2 inh: 3; PGC1a acetyl inh: -2

What do the screens show for `CCOC(=O)Nc1ccc2c(c1)N(C(=O)CCN1CCOCC1)c1ccccc1S2=O` (centres undefined)?
MITF TRPM1 inh: 15; LMP1 NFkB inh: 22; PAX8 inh HTS: 106*; PGC1a acetyl inh: -36

How did CCOC(=O)N1CCN(C(=O)c2ccc(Cn3c(=S)[nH]c4cc5c(cc4c3=O)OCO5)cc2)CC1 do in these assays?
MITF TRPM1 inh: 63*; LMP1 NFkB inh: -2; PAX8 inh HTS: 4; PGC1a acetyl inh: -20

What do the screens show for `C[C@@H]1CN([C@H](C)CO)C(=O)c2cccc(NC(=O)CCCCCC(=O)Nc3ccccc3N)c2O[C@@H]1CN(C)Cc1ccc(Oc2ccccc2)cc1`?
EWS-Fli inh: 16; PAX8 inh HTS: 31; LGR2 inh: -31; PGC1a acetyl inh: 8

Results for CCOC(=O)N/N=C\c1ccc([N+](=O)[O-])o1 ?
MITF TRPM1 inh: 20; LMP1 NFkB inh: 4; PGC1a acetyl inh: -8

How did c1ccc(-c2cnc(-c3ccccc3)nc2)cc1 do in these assays?
MITF TRPM1 inh: -17; LMP1 NFkB inh: 5; LGR2 inh: 56*; PGC1a acetyl inh: -2

What do the screens show for `Cc1ccc(S(=O)(=O)Nc2ccc3c(c2)C(=O)N([C@H](C)CO)C[C@@H](C)[C@@H](CN(C)Cc2ccc(C(F)(F)F)cc2)O3)cc1`?
EWS-Fli inh: 31; PAX8 inh HTS: 7; LGR2 inh: -14; PGC1a acetyl inh: -10

Results for COc1ccc(CN(C)C[C@H]2OCCCC[C@H](C)Oc3ccc(NC(=O)Nc4ccc(C(F)(F)F)cc4)cc3C(=O)N([C@H](C)CO)C[C@@H]2C)cc1 ?
EWS-Fli inh: 71*; PAX8 inh HTS: 83*; LGR2 inh: 20; PGC1a acetyl inh: -17

How did COc1ccc(N2C3=C(CC4=C2CC(C)(C)CC4=O)C(=O)CC(C)(C)C3)cc1 do in these assays?
MITF TRPM1 inh: 87*; LMP1 NFkB inh: 10; EWS-Fli inh: 46; LGR2 inh: 8; PGC1a acetyl inh: -12

Results for COc1ccc2c3c([nH]c2c1)[C@H](CO)N(C(C)=O)CC31CCN(C(=O)CN2CCOCC2)CC1 ?
EWS-Fli inh: -10; LGR2 inh: inconclusive; PGC1a acetyl inh: 4

What do the screens show for `O=C(Nc1ccc2c(c1)OCCO2)c1ccc(Cl)cc1Cl`?
MITF TRPM1 inh: -23; LMP1 NFkB inh: -6; EWS-Fli inh: 16; PAX8 inh HTS: -87; LGR2 inh: 52*; PGC1a acetyl inh: 2
